From article PMC8384837, “Expanding the binding specificity for RNA recognition by a PUF domain”

Biological target: T1, PUM1 PUF domain R6-AFE (Homo sapiens, UniProt Q14671 828-1176, N1043A;Y1044F;Q1047E)
T1 sequence: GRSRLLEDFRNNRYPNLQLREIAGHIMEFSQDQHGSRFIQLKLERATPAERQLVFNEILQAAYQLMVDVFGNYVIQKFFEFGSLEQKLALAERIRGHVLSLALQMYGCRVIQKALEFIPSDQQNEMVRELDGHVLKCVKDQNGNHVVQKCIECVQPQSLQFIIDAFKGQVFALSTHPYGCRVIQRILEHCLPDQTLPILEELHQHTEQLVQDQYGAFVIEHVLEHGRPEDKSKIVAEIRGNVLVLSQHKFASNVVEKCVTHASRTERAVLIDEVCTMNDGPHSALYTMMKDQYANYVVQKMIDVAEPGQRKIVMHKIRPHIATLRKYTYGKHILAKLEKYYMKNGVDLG
Assay: yeast three-hybrid, YBZ-1, SC-Leu-His + 0.5 mM 3-AT, 4 days
Settings: tags: N-Gal4 AD-HA kept; label: inside an RPR1-promoter hybrid RNA with tandem MS2 sites; ssRNA
Procedure, shortened: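 The interaction score is the log change in variant frequency from input to selection. Scores were computed in log2 with a pseudocount of 1 for absent variants, using Illumina sequencing of PCR-amplified repeat regions. The input came from four days on SC-Leu and the selection from four days on SC-Leu-His + 0.5 mM 3-AT. The cells were strain YBZ-1 (LexA–MS2 coat fusion, HIS3 reporter) co-expressing Pumilio-1 PUF domain libraries and matching RNA elements from a centromeric plasmid.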

Sequence | binding signal
GGCUAGAACUAGUGGAUCCCCCGGCGCCCGGCGGCUCGAGCCCGGGUAAGUGUAAAUAGUCUGCAUGCCGCCGGGCGCCAUGCCUGCAGGUCGACUCUAGAAAACAUG | 1.28 log2 enrichment (interaction score)
GGCUAGAACUAGUGGAUCCCCCGGCGCCCGGCGGCUCGAGCCCGGGUAAGUGGAAAUAGUCUGCAUGCCGCCGGGCGCCAUGCCUGCAGGUCGACUCUAGAAAACAUG | 3.97 log2 enrichment (interaction score)
GGCUAGAACUAGUGGAUCCCCCGGCGCCCGGCGGCUCGAGCCCGGGUAAGUGAAAAUAGUCUGCAUGCCGCCGGGCGCCAUGCCUGCAGGUCGACUCUAGAAAACAUG | 3.96 log2 enrichment (interaction score)
